# In the library only some 2.2% were active in any assay of this set; here they are far more common.
# PolyA inh – blocks polyadenylation in yeast reporter cells | activity score, % at 12 µM | actives 0.02% (n = 300,000) | S. cerevisiae SKY197-pL101 polyadenylation reporter, beta-gal luminescence; efflux-impaired pdr1/pdr3 knockout yeast; score 100 = 6 SD above DMSO | AID 1875;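 active = lowest replicate activity score at least 50, where 100 means six control SD above control mean; inconclusive = lowest score under 50 but half or more replicates reach 50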;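 note: yeast exposed to compound for 9 h at 30 °C; higher score means more reporter readthrough which indicates perturbed polyadenylation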
# ZTA DNA inh – ZTA (EBV) inhibition in EBNA-1 counter-screen | P03206 | inhibition, % at 11 µM | actives 0.15% (n = 320,000) | ZTA-DNA binding, fluorescence polarization; in the data active = inhibition above about 33%
# Target sequence (P03206 whole entry, looked up): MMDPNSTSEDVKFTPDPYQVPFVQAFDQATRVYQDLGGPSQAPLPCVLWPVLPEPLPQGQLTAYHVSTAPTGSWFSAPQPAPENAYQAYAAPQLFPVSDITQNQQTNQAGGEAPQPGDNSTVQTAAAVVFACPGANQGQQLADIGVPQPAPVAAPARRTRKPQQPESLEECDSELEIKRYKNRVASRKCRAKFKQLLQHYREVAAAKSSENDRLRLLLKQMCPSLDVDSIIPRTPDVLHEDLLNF
# NALP3 yeast inh – blocks the NALP3 inflammasome reconstituted in yeast; inhibition, % at 10 µM; Yeast reconstituted NLRP3/ASC/caspase-1, beta-gal luminescence, 24 h; AID 2825; actives 0.39% (n = 330,000);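 active = inhibition of 50% or more; inactive = inhibition below 50%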
# NALP1 inh – NALP1 inhibition | S. cerevisiae NALP1/ASC/caspase-1 growth, X-gal OD620, 72 h | inhibition, % at 10 µM | actives 0.61% (n = 280,000); in the data active = inhibition mostly above about 24%, no sharp cut-off; inactive = mostly below about 32%
# EBNA-1 inhibitor – blocks EBNA-1 binding to DNA | actives 0.34% (n = 300,000) | EBNA-1 DNA binding, fluorescence polarization | inhibition, % at 14.8 µM; in the data active = inhibition above about 28%
# dFosB activator – activators of mouse delta FosB homodimer; purified delta FosB, TAMRA-CDK5 oligo fluorescence polarization; percent of positive-control signal above neutral wells; activation, % at 25 µM; actives 0.99% (n = 340,000);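 active = mean activation above about 17%, with every replicate also reaching it, limit read from the data, passing the limit was not always enough; inconclusive = only one of the two conditions met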
# Target sequence (P13346 whole entry, looked up): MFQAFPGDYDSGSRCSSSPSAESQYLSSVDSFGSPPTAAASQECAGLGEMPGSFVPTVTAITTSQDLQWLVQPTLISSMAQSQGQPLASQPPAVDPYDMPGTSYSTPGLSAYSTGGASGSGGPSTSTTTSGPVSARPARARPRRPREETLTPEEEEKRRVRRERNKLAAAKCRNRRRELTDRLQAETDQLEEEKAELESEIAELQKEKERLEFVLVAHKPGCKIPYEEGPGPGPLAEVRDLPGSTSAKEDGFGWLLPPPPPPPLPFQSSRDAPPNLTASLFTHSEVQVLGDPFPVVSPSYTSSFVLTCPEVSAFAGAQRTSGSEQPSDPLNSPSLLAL
# NALP3 yeast conf – NALP3 inhibition confirmation in yeast | shares compounds with NALP3 yeast inh | yeast expressing human NALP3, luminescence | inhibition, % at 10 µM | actives 81% (n = 1,300); in the data active = inhibition above about 48%
# Casp1-ASC yeast – active in yeast caspase-1-ASC counter-screen for NALP3 inhibitors. AID 488784. inhibition, % at 10 µM. shares compounds with NALP3 yeast inh. actives 66% (n = 1,000). yeast expressing Caspase-1-ASC, luminescence counter screen
# NALP3 retest – yeast NALP3 inhibition, confirmed on retest; shares compounds with NALP3 yeast inh; yeast expressing human NALP3, luminescence read-out; AID 488794; inhibition, % at 10 µM; actives 53% (n = 1,000)
# Numbers stand for hits; i = inactive; ? = inconclusive; nt = no result shown; ! = not active in a repeat. Cut-off read from the data, not from the text of the source, unless noted: active = inhibition above about 50%; inactive = the rest.
SMILES,PolyA inh,ZTA DNA inh,NALP3 yeast inh,NALP1 inh,EBNA-1 inhibitor,dFosB activator,NALP3 yeast conf,Casp1-ASC yeast,NALP3 retest
Cc1ccc(C(=O)n2nc(C#N)c(C#N)c2N)cc1,i,i,i,nt,i,i,nt,nt,nt
O=c1c2ccccc2nnn1Cc1ccc(Br)cc1,i,i,50,i,i,i,66,57,58
N#CCn1c(CN2CCCC2)nc2ccccc2c1=O,i,i,i,i,i,i,nt,nt,nt
COc1ccc(-n2cc(-c3ccccc3)c3c(=O)[nH]cnc32)cc1,i,i,i,i,i,i,i,nt,nt
O=C(NNC(=O)c1ccccc1F)c1ccc(-c2ccc(Cl)cc2)o1,i,i,54.3,nt,i,i,59.1,i,i
Cc1ccc2nc3c(c(C(=O)OCC(=O)NC4CCS(=O)(=O)C4)c2c1)CCCC3 (configuration not stated),i,i,i,i,i,i,nt,nt,nt
O=C(Cn1cnc2c(nnn2Cc2ccc(F)cc2)c1=O)Nc1cccc(F)c1,i,i,i,i,i,i,nt,nt,nt
O=C(Nc1ccc(Cl)cc1)c1cc2c(cc1O)[nH]c1ccccc12,i,i,53.0,i,i,i,77.0,72.5,91.3
S=C1SCN(Cc2cccnc2)CN1Cc1cccnc1,i,i,56.8,69.3,i,i,58.2,i,i
Cc1ccc(C(=O)N[C@H](C(=O)NC2CCCCC2)C(C)C)cc1,nt,nt,i,nt,nt,i,nt,nt,nt
Cc1cccc(N2C(=O)CC(Cn3nc(C)cc3C)C2=O)c1 (configuration not stated),i,i,i,nt,i,i,nt,nt,nt
COC(=O)CSc1nc2cc3c(cc2cc1C)OCCO3,i,i,69,i,i,i,73,80,71
Cc1ccc2oc(/N=C(\N)NC(=O)C(C)(C)C)nc2c1,i,i,70.9,i,i,i,58.0,i,i
CN(c1ccccc1)S(=O)(=O)c1cccc(NC(=O)c2ccc(=O)[nH]n2)c1,nt,nt,i,nt,nt,i,nt,nt,nt
CC(=O)Oc1ccc2occ(C(=O)c3ccccc3)c2c1,i,i,i,nt,i,nt,nt,nt,nt
FC(F)(F)c1cccc(N2CCc3cn[nH]c32)c1,i,i,97.0,nt,i,i,99.2,98.8,97.4
CCOc1ncccc1C(=O)NNC(=O)c1cccc(S(=O)(=O)Nc2ccc(OC)cc2)c1,i,i,i,i,i,i,nt,nt,nt
Cc1ccc(C)c(-n2nnnc2Sc2nnnn2-c2ccccc2)c1,i,i,58,nt,i,i,74,73,62
OCCN(Cc1ccccc1)c1ncnc2sccc12,i,i,i,i,i,i,nt,nt,nt
CC(=O)N(CN1C(=O)c2ccccc2C1=O)c1cccc(C)c1,i,i,i,i,i,i,nt,nt,nt
Cc1ccc(NC(=O)c2c(Cl)n(C)c3ccccc23)cc1,i,i,i,i,i,i,nt,nt,nt
Cc1cc(NC(=O)CCC(=O)N(CC(=O)NC2CCCC2)c2cccc(F)c2)no1,i,i,i,i,i,i,nt,nt,nt
Cc1ccc(C(=O)/C=C2/NC(=O)CS2)cc1,i,i,60.9,i,i,i,66.9,52.0,53.7
CCOc1c(Br)cc(CNC2CCCCCCC2)cc1OC,i,i,i,i,i,i,nt,nt,nt
CCCCCCCCCCCCCCCCn1cc[n+](C)c1,i,i,61,94!,i,i,72,nt,nt
SMILES,PolyA inh,ZTA DNA inh,NALP3 yeast inh,NALP1 inh,EBNA-1 inhibitor,dFosB activator,NALP3 yeast conf,Casp1-ASC yeast,NALP3 retest
O=C(NCc1ccc(F)cc1F)Nc1cnccc1C(F)(F)F,i,i,i,i,i,i,nt,nt,nt
CO/N=C/NC(=O)Cc1cn(-c2ncc(C(F)(F)F)cc2Cl)c2ccccc12,i,i,56.2,i,i,i,63.5,i,i
O=C(CCNC(=O)c1ccco1)Nc1ccc(OC(F)(F)F)cc1,i,i,i,i,i,i,nt,nt,nt
O=C(c1cccs1)c1coc2ccc(O)cc12,i,i,66.8,i,i,i,86.2,87.0,76.5
C=C1CCN(Cc2ccccc2)S(=O)(=O)c2ccccc21,i,i,51,i,i,i,66,i,i
C=CC[C@@H](CC(=O)N[C@H](CO)Cc1ccccc1)C(=O)N[C@H](COC(=O)[C@@H](CC=C)Cc1ccc(F)cc1)Cc1ccccc1,nt,nt,i,nt,nt,i,nt,nt,nt
Cc1cc(C)c(C)c(S(=O)(=O)NC2CCCCC2)c1C,i,nt,52.7,i,nt,i,i,i,i
Cc1cc([N+](=O)[O-])cc(/C=N\NC(=O)C2COc3ccccc3O2)c1O (configuration not stated),i,i,50.6,i,i,i,69.6,78.0,68.8
O=C1/C(=C\c2ccco2)SC(=S)N1C1CCCCC1,i,i,i,i,i,nt,nt,nt,nt
O=C(NC1CCN(S(=O)(=O)c2cccc(Cl)c2)CC1)C1CCCCC1,?,i,53,i,i,i,56,i,i
CCn1cnc2sc(-c3ccccc3)cc2c1=O,i,i,62.5,i,i,i,56.2,66.0,55.7
Cc1ccc(OC(=O)c2ccc(C)c(C)c2)cn1,i,i,54.3,i,i,i,53.9,74.8,i
Cn1c(Cl)c(C(=O)Nc2ccccc2)c2ccccc21,nt,i,60.3,i,i,i,82.2,56.5,51.4
Cc1ccc(NC(=O)c2oc3ccc(Br)cc3c2C)cc1S(=O)(=O)N1CCOCC1,nt,nt,nt,nt,nt,i,nt,nt,nt
O=C(COc1ncnc2ccccc12)c1ccc2c(c1)OCCO2,i,i,53.0,i,i,i,69.4,i,i
O=C(Nc1ccc(NS(=O)(=O)c2ccccc2)cc1)c1ccccc1Cl,nt,nt,i,nt,nt,i,nt,nt,nt
CNC(=O)c1ccc(-c2ccc(F)cc2)s1,i,i,i,i,i,i,nt,nt,nt
CC(=O)NC(=S)c1c(N)n(Cc2ccccc2)c(=O)n(C)c1=O,i,i,i,i,i,nt,nt,nt,nt
CC(C)(C)Nc1ncnc2c1cnn2-c1ccccc1,i,i,66,nt,i,i,74,80,73
O=C(N/N=C/C(Cl)=C\c1ccccc1)c1ccco1,i,i,59.1,i,i,i,61.3,74.1,55.8
Cc1cccc(N2C(=O)CC(Sc3nc(C)cc(C)n3)C2=O)c1 (configuration not stated),i,i,i,i,i,i,nt,nt,nt
CCOC(=O)C1=C(COC(=O)CCOc2ccc(C)cc2)NC(=O)NC1C (configuration not stated),i,i,i,nt,i,i,nt,nt,nt
O=[N+]([O-])c1cc(Cl)c(Cl)c(Cl)c1Cl,nt,i,i,nt,nt,i,nt,nt,nt
COc1ccc(C(=O)c2ccccc2)c(OCC(=O)NC2CC2)c1,i,i,52,i,i,i,70,nt,nt
O=C1CS/C(=C/C(=O)c2cccc(Cl)c2)N1,i,i,66.0,i,i,i,72.3,53.5,58.9

# Screening results as filed in PubChem.
